Screening data from PubChem BioAssay.
In the library only some 6.7% were active in any assay of this set; here they are far more common.
BoNT A protease: inhibitors of Botulinum neurotoxin A light chain protease; AID 588499; 360,000 compounds, 0.17% hits; multiplex microsphere protease substrate cleavage, flow cytometry; inhibition, % at 10 µM; note: plate controls were buffer without enzyme for full effect and enzyme alone for no effect
Bead autofluor: compound fluorescence in toxin protease inhibitor counterscreen. 360,000 compounds, 3.1% hits. fluorescence intensity (no concentration beside the values). compound autofluorescence counterscreen, microsphere flow cytometry; stronger effect = higher value; in the data active = fluorescence intensity above about 16000
Anthrax LF inh2: anthrax lethal factor protease inhibition; multiplex microsphere protease cleavage assay, LF; P15917; 360,000 compounds, 0.12% hits; AID 588501; inhibition, % at 10 µM; note: plate controls were buffer without enzyme for full effect and enzyme alone for no effect
Target sequence (P15917 whole entry, looked up): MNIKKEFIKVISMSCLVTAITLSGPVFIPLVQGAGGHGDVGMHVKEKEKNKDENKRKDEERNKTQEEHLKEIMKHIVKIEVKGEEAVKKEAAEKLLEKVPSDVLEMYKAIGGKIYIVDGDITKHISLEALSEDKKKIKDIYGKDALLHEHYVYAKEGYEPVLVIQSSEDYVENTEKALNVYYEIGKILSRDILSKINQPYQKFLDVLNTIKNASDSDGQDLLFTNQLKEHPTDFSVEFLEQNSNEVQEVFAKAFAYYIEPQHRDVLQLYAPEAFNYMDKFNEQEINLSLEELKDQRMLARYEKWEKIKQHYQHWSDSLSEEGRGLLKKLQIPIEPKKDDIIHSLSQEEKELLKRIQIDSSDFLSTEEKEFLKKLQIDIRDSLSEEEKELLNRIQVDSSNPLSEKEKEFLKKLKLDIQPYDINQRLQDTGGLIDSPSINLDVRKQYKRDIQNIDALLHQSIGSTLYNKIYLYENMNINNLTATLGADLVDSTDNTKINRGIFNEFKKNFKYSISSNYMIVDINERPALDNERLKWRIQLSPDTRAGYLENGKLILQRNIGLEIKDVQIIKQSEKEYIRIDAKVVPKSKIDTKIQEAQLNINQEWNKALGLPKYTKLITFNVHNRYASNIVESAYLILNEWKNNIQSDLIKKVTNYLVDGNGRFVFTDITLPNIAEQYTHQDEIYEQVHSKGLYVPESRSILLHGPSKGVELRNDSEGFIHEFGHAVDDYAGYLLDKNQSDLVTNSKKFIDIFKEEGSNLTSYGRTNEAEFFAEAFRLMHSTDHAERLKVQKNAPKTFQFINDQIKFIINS
BoNT F protease: BoNT F light chain protease inhibition; 360,000 compounds, 0.22% hits; AID 588497; inhibition, % at 10 µM; Multiplex microsphere protease cleavage assay, flow cytometry; in the data active = inhibition above about 35%, passing the limit was not always enough; note: plate controls were buffer without enzyme for full effect and enzyme alone for no effect
Mtb FBA inh: inhibits M. tuberculosis FBA enzyme; 360,000 compounds, 2.3% hits; P9WQA3; AID 588726; purified M. tuberculosis FBA, fluorescence read-out; inhibition, % at 1 µM; in the data active = inhibition above about 27%;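 note: 0% = vehicle and 100% = reference inhibitor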
GDH-TPI counter-1: GDH-TPI coupled enzyme inhibition counter-screen; GDH-TPI coupled enzyme counterscreen, NADH absorbance; inhibition, % at 4.8 µM; 360,000 compounds, 1.2% hits; in the data active = inhibition above about 30%;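 note: 0% = DMSO wells and 100% = wells lacking the enzyme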
Mtb FBA inh conf: Mtb FBA inhibition, confirmed; shares compounds with Mtb FBA inh; purified M. tuberculosis FBA, fluorescence read-out; inhibition, % at 1 µM; 5,600 compounds, 78% hits; AID 651616; in the data active = inhibition above about 27%;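 note: 0% = vehicle wells and 100% = reference inhibitor wells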
GDH-TPI counter-2: GDH-TPI inhibition counter-screen for FBA inhibitors; GDH-TPI coupled enzyme counterscreen, fluorescence; shares compounds with Mtb FBA inh; AID 652141; 5,600 compounds, 81% hits; inhibition, % at 1 µM; in the data active = inhibition above about 10%
GDH-TPI dose: inhibits GDH-TPI coupling enzymes in dose response; shares compounds with Mtb FBA inh; GDH-TPI coupled enzyme assay, fluorescence, artifact counterscreen; IC50, µM; 170 compounds, 79% hits; AID 652145; call rule not given here
* marks the source's active call; other numbers are inactive results; u = inconclusive; x = no result shown; + = active, no number. Cut-off read from the data, not from the text of the source, unless noted: active = inhibition above about 30%; inconclusive = no clear call, values can overlap the other calls; inactive = below that.

SMILES	BoNT A protease	Bead autofluor	Anthrax LF inh2	BoNT F protease	Mtb FBA inh	GDH-TPI counter-1	Mtb FBA inh conf	GDH-TPI counter-2	others
CC(=O)N1N=C(c2ccncc2)OC12CCCCCC2	u	9495	-2	-14	77*	7	+	+
Cc1cccn2c(=O)c3cc(C(=O)NC4CCCCC4)c(=N)n(CCN4CCOCC4)c3nc12	-2	3663	2	11	67*	1	43*	41*
NC(Cc1ccc(Cl)cc1)c1csc(NC(=O)NCCc2ccccc2)n1 (stereo unspecified)	0	3897	-9	-14	2	-3	x	x
Cc1cc(C(=O)CSc2nc(N)cc(=O)[nH]2)c(C)n1CC1CCCO1 (stereo unspecified)	0	3989	-1	0	0	2	x	x
Cc1ccc(CN2CC(C(=O)Nc3ccc4c(C)cc(=O)oc4c3)CC2=O)cc1 (stereo unspecified)	-1	4540	-2	14	89*	16	96*	74*
O=C1N/C(=N\S(=O)(=O)c2ccccc2)S/C1=C\c1cc([N+](=O)[O-])ccc1O	-1	6169	3	5	-18	10	x	x
COc1ccc(OC)c(CN2C(=O)c3ccccc3C2C(=O)NCc2cccnc2)c1 (stereo unspecified)	0	5262	8	-3	0	-3	x	x
CCc1cc(=O)oc2cc(C)cc(OCC(=O)NC3CCN(Cc4ccccc4)CC3)c12	1	4557	-2	3	40*	15	1	3
CC(=O)OCC(=O)N1N=C(c2ccc3ccccc3c2)CC1c1ccccc1 (stereo unspecified)	0	2398	-1	1	1	1	x	x
CCOc1ccc(N=Nc2c(=O)[nH]n3c(=O)cc(C)[nH]c23)cc1	0	3153	0	1	-40	13	x	x
COc1ccc(CCNC(=O)c2ccc3c(c2)N(Cc2ccccc2)CCS3)cc1OC	0	4883	-2	0	64*	10	100*	83*
Cc1ccc2nc(C)c(C(=O)N/N=C/c3cccs3)cc2c1	3	2664	-2	32	-1	18	x	x
CCN(C1CCCCC1)S(=O)(=O)c1cn(C)c(=O)n(C)c1=O	0	4432	4	6	1	7	x	x
O=C(COc1ccc2ccc(=O)oc2c1)N1CCN(c2ccccc2)CC1	0	4116	-3	4	27*	26	78*	53*
Cc1cccc(C)c1OCC(O)CN(Cc1ccccc1O)C1CCCCC1 (stereo unspecified)	-1	4602	-3	-15	32*	-1	44*	31*
CCCn1nc2cc(C(=O)NCc3ccc4c(c3)OCO4)ccc2c1OCC	0	3582	-8	1	62*	1	186*	167*
CC(=O)N1CC2(NC(=O)c3ccccc3N2)c2ccccc21 (stereo unspecified)	-1	5328	2	-8	80*	4	+	188*
Fc1ccc(Br)cc1C1C=C(c2cccnc2)Nc2ncnn21 (stereo unspecified)	0	4742	7	-7	6	0	x	x
CC(C)(C)n1nc2c(c1NC(=O)c1ccc(Br)cc1)CS(=O)C2 (stereo unspecified)	0	5905	7	-7	6	-5	x	x
Cc1ccccc1-c1cc2c(c3c1ccn3C)C1CCC2O1 (stereo unspecified)	1	5787	4	5	25	x	x	x
C(=C\c1nccc2c1[nH]c1ccccc12)/c1ccccc1	6	4424	-1	u	91*	7	11	0	GDH-TPI dose=1.1*
COc1cc2cc(CN(CCCO)S(=O)(=O)c3ccccc3)c(=O)[nH]c2cc1OC	0	7910	3	-4	55*	37*	2	-2
Cc1ccc2nc(-c3ccc(NC(=O)CSc4nccc(=O)[nH]4)cc3)sc2c1	0	2660	-1	-5	53*	24	+	+
CNC(=O)/C(C#N)=C/c1c(N2CCN(c3ccc(OC)cc3)CC2)nc2c(C)cccn2c1=O	-4	3078	-14	-5	37*	12	+	142*
CN1CCN(C(=O)c2ccc(COc3ccc(Cl)cc3Cl)cc2)CC1	-1	12687	-6	-6	1	6	x	x
SMILES	BoNT A protease	Bead autofluor	Anthrax LF inh2	BoNT F protease	Mtb FBA inh	GDH-TPI counter-1	Mtb FBA inh conf	GDH-TPI counter-2	others
CCOC(=O)c1c(NC(C)=O)sc2c(OCCN(CC)CC)c(Br)ccc12	-1	4280	5	0	8	-1	x	x
CCOc1ccccc1NC(=O)Nc1ccc(CC#N)cc1	0	6101	-2	-10	1	0	x	x
CC(=O)N1CCc2cc(S(=O)(=O)N3CCOCC3)ccc21	1	3029	2	8	-4	-3	x	x
COc1cccc(NC(=O)CSc2nc3c(sc4ccccc43)c(=O)n2CCN(C)C)c1	-1	3301	-8	-2	47*	8	4	0
O=c1c2cc(NC(=S)N3CCCC3)ccc2nc2n1CCCCC2	0	4443	-1	-4	-3	8	x	x
COC(=O)Nc1ccc(OCc2ccccc2)cc1	1	4259	-4	-8	0	2	x	x
NS(=O)(=O)c1ccc(CCNC(=O)c2cc(-c3ccco3)nc3ccccc23)cc1	0	3166	2	5	77*	19	75*	73*
Cc1ccc2nc(-c3ccc(C#N)cc3)c(Cc3ccccc3C(F)(F)F)n2c1	1	5920	3	1	78*	x	29*	27*
O=C(O)CCC(=O)Nc1nc2nc(-c3ccccc3)cc(-c3ccccc3)n2n1	1	2571	-2	-3	98*	36*	85*	98*
CCNS(=O)(=O)c1ccc2c3c(cccc13)C(=O)N2	0	8796	12	1	65*	19	53*	38*
CCOC(=O)CCc1c(C)c2ccc(OC3CCCCC3=O)cc2oc1=O (stereo unspecified)	-2	3574	-10	21	109*	5	151*	132*
COc1cc2nc(C3CCC3)n(NC(=O)COc3ccccc3)c(=O)c2cc1OC	0	7566	-6	8	0	10	x	x
CCSc1nnc(-c2ccc(S(=O)(=O)N3CCCC3)cc2)n1C	-1	9527	-2	11	33*	3	-2	-8
